Pf apPOL block: Pf-apPOL DNA polymerase inhibition. Recombinant Pf-apPOL, molecular beacon fluorescence, 1.5 h. inhibition, % at 10 µM. 0.25% of 210,000 active
mHTT CaM bind: inhibitors of human mutant huntingtin-calmodulin interaction; AlphaScreen His-mHTT/GST-CaM binding, luminescence; AID 1671202; inhibition, % at 15 µM; P42858; 3.6% of 190,000 active;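 further: 0% = both proteins with DMSO and 100% = one protein alone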
Target sequence (P42858 whole entry, looked up, stated change not applied): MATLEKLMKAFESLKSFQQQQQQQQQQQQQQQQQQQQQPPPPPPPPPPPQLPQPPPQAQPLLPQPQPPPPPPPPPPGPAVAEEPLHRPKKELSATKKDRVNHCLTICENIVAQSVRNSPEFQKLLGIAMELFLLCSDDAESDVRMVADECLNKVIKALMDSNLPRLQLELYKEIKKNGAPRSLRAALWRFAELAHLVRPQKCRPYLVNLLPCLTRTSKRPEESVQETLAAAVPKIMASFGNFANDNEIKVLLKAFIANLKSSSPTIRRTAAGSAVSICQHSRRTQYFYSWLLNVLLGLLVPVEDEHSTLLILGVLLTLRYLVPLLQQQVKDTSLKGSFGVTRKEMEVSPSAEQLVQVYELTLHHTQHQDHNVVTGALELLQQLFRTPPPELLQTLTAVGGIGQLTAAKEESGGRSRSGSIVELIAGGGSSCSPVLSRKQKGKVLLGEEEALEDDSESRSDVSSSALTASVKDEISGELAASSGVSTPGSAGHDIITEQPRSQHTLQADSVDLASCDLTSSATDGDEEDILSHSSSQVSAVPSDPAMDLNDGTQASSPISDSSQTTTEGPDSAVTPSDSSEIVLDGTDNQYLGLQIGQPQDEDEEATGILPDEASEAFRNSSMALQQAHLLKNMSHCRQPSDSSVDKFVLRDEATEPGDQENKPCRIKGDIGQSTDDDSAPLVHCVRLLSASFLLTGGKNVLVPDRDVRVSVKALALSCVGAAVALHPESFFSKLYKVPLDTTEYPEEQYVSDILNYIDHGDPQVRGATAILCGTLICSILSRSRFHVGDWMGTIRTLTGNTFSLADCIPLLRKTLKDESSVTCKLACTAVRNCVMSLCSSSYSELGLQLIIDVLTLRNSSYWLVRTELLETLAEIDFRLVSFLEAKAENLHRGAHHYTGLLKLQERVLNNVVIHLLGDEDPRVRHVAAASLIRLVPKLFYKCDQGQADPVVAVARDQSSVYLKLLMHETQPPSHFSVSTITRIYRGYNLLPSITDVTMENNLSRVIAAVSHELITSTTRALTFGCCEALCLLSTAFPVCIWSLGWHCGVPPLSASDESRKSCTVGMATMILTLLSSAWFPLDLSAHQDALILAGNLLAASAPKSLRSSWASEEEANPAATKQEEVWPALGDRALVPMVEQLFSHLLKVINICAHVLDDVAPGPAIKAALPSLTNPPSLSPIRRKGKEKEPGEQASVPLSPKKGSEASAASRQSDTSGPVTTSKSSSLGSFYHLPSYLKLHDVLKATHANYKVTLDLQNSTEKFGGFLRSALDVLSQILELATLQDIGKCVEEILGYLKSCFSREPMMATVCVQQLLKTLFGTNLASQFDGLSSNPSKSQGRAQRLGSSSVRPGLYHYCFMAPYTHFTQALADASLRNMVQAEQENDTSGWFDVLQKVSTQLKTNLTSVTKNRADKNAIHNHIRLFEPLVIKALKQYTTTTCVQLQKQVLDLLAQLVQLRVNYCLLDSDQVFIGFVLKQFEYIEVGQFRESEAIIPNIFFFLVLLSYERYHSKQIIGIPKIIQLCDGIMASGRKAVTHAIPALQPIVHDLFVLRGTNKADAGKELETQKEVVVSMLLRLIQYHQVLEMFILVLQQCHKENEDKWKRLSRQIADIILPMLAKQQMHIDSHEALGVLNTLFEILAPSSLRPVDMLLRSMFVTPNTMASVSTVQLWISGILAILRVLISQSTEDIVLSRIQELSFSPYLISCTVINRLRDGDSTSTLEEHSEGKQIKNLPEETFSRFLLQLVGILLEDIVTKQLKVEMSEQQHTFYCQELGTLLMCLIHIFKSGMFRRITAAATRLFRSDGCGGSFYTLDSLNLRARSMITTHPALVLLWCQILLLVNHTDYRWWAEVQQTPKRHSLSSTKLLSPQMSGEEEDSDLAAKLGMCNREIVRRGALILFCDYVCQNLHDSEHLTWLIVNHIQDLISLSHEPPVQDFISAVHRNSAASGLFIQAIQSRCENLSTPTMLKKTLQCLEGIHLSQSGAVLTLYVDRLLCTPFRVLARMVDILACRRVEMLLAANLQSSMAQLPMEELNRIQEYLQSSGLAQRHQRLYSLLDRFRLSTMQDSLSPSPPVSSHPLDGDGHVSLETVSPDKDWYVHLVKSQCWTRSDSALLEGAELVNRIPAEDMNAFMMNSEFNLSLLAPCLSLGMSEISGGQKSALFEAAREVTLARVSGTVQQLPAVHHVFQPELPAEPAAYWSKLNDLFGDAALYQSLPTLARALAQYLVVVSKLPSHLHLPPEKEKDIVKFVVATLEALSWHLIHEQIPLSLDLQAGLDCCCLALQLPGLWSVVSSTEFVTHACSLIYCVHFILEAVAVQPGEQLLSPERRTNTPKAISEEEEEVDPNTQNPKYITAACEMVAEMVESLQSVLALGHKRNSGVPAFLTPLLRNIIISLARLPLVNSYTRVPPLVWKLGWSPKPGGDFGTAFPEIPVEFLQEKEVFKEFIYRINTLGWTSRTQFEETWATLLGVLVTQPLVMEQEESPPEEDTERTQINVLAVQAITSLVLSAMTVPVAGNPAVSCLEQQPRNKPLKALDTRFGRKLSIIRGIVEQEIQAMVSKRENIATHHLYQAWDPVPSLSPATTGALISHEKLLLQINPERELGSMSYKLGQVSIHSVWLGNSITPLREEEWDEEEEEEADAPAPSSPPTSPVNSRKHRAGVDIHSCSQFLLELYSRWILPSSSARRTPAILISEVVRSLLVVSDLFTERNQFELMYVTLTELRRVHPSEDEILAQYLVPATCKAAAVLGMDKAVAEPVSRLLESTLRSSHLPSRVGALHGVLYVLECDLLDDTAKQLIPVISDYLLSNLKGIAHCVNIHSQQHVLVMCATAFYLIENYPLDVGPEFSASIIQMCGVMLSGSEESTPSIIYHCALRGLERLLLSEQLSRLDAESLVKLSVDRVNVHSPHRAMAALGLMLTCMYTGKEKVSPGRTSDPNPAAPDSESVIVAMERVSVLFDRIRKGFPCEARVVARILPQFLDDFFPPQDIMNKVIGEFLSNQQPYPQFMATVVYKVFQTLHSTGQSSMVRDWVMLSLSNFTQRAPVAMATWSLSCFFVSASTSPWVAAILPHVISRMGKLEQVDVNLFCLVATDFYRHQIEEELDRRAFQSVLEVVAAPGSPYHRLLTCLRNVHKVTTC
* hit, by the source's call; / = no result shown. In the library only some 3.6% were active in any assay of this set; here they are far more common. No stated cut-off is given here; in the data, active means inhibition above about 50%; inactive means the rest.

SMILES	Pf apPOL block	mHTT CaM bind
COc1ccc(C2Oc3ccc(Cl)cc3C3CC(c4ccco4)=NN32)cc1OC (configuration not stated)	-19.7	60.0*
O=C(NCc1ccccn1)C1CC(=O)N(CCc2c[nH]c3ccc(Cl)cc23)C1 (configuration not stated)	-3.3	92.5*
CCOc1cc(/C=C2\C(=O)Nc3ccc(Br)cc32)cc(Br)c1OCC	0.2	9.0
O=C1Nc2ccc(F)cc2/C1=C\c1c(Cl)cccc1Cl	-3.4	100.0*
Cc1cc(C)c2nc(C)cc(NC(=O)c3ccccn3)c2c1	-0.6	-11.1
O=C(c1cccs1)N1CCCC(c2ccnc(Nc3ccccc3F)n2)C1 (configuration not stated)	-1.2	29.7
Cc1ccc2nc(-c3cc(N=Cc4ccc([N+](=O)[O-])cc4)ccc3O)[nH]c2c1	0.6	55.0*
CSc1ccccc1CN1CCC(CNS(=O)(=O)Cc2cccc(F)c2)CC1	-2.7	-2.6
CCCCCCN1C[C@H](n2cc(-c3ccc(F)cc3)nn2)[C@@H](O)C[C@@H]1c1ccc(OC)cc1	1.2	67.3*
Cc1ccc(-n2nc3c(c2NC(=O)C2CC2)CS(=O)(=O)C3)c(C)c1	-4.5	-1.0
CC(C)C(=O)N1CCc2ccc(NC(=O)c3ccccc3C(F)(F)F)cc2C1	88.2*	14.2
CC(C)Cn1c(=O)c2c(ncn2Cc2ccc(F)cc2)n(-c2ccccc2)c1=O	2.3	7.3
COc1ccc(NC(=O)Cc2ccccc2[N+](=O)[O-])cc1OC	2.0	1.6
COc1cccc(CNc2ccc3c(c2)ncn3-c2ccccc2)c1OC	-0.7	48.0
O=C(CS(=O)(=O)Cc1ccccc1)Nc1nnc(-c2ccccc2Cl)o1	-29.1	2.1
O=C(NCc1ccccn1)c1ncn[nH]1	0.2	42.7
Cc1cccc(C)c1N1C(=O)CSCC1=O	-6.7	/
O=C(Nc1ncc2c(n1)CC(c1ccccc1Cl)CC2=O)c1ccccc1 (configuration not stated)	3.9	6.0
CN(C(=O)Cc1c[nH]c2ccccc12)C(C(=O)Nc1ccc2c(c1)OCCO2)c1ccccc1 (configuration not stated)	-3.1	42.0
COc1cc(/C=C2\Sc3ccccc3C2=O)cc2sc(=O)oc12	0.2	13.0
COc1ccc(-c2nccc(C3CCCN(C(=O)c4cccs4)C3)n2)cc1 (configuration not stated)	-4.6	10.9
Cc1ccccc1CNC(=O)C1CCN(C(=O)c2cc3ccsc3[nH]2)CC1	-4.0	3.5
CCC(CC)C(=O)N1CCN(c2nc(CN3CCOCC3)cs2)CC1	-6.2	3.7
CCCCOc1cccc(NC(=O)c2cccc([N+](=O)[O-])c2C)c1	1.7	-5.8
NC(=O)c1ccc(NC(=O)CN2CCN(C3c4ccccc4-c4ccccc43)CC2)cc1	1.5	59.0*
SMILES	Pf apPOL block	mHTT CaM bind
OC(COCC(c1ccccc1)c1ccccc1)Cn1cnc2ccccc21 (configuration not stated)	-4.2	56.4*
Cc1ccc2c(c1)N(c1cc(F)ccc1F)C=C(C#N)S2(=O)=O	0.6	-6.3
Cc1cc(=O)[nH]c(SCc2nc3ccc([N+](=O)[O-])cc3[nH]2)n1	1.5	5.0
COc1cc(Sc2ccccc2[N+](=O)[O-])ccc1N	1.3	54.8*
O=C(Nc1cccc(F)c1)c1ccc(N2CCC(NCc3cc(Cl)ccc3O)C2)nc1 (configuration not stated)	-4.2	70.1*
O=S(=O)(Nc1ccc(F)cc1)c1cccn2cnnc12	61.6*	44.9
O=C1C2C3C=CC(C2C(=O)N1Cc1cccnc1)C1C(=O)N(Cc2cccnc2)C(=O)C31 (configuration not stated)	3.4	-2.0
Cc1cc(C)n(CCN(C(=O)Cc2cccs2)c2nc3c(F)cc(F)cc3s2)n1	-2.3	-9.3
COC(=O)c1cc(C=NNC(=S)NC2CC3C=CC2C3)cn1C (configuration not stated)	-6.6	/
COc1ccc2c3c(ccc2c1)-c1[nH]c2ccccc2c1CC3	/	44.3
COc1ccc(-c2ccc(CN3C(C(C)C)C(=O)N(Cc4cn(CCC5OCCCO5)nn4)CCS3(=O)=O)cc2)cn1 (configuration not stated)	-16.4	50.1*
CCOc1ccc(C=C2C(=O)c3ccccc3C2=O)cc1OC	-4.2	11.0
CN(C)c1cccc(C(=O)N2CCC3(CC2)NC(=O)N(Cc2ccccc2)C3=O)c1	-7.5	5.2
CCc1ccc(NC(=O)c2cncc(-c3ccc(C)cc3)c2)cc1	-0.2	-9.3
COc1cc(NS(=O)(=O)c2ccc3[nH]c4c(c3c2)CCCC4)cc(OC)c1OC	-3.8	82.8*
O=C(c1ccncc1)N1CCC(n2nc(-c3ccsc3)ccc2=O)CC1	-6.1	15.6
Cc1ccc(C)c(NC(=O)CSc2nnnn2C)c1	-0.7	-1.4
CCN(CC)C(=O)C12CCC(C)(C(=O)C1)C2(C)C (configuration not stated)	-14.2	0.0
OC(COc1ccc(C23CC4CC(CC(C4)C2)C3)cc1)CN1CCOCC1 (configuration not stated)	3.6	6.4
Cc1c(C(=O)N2CCC(c3nnc(C(C)C)o3)CC2)cnn1-c1ccccc1	-0.1	-1.0
COc1cccc(-c2nc(C3CCN(C(=O)C4COc5ccccc5O4)CC3)no2)c1 (configuration not stated)	0.9	86.9*
Cn1cnnc1SCCC(=O)O	/	-3.4
Cc1ccc(C2=N/C(=C\c3ccccc3Br)C(=O)O2)cc1[N+](=O)[O-]	1.5	0.0
Cc1ccc(S(=O)(=O)N2CCC(c3nc(CNC(=O)C4CC4)cs3)CC2)cc1C	-7.6	6.9
CCCN1CCN(C(=O)c2ccc3[nH]c4c(c3c2)CN(C(C)=O)CC4)CC1	-4.6	7.6
SMILES	Pf apPOL block	mHTT CaM bind
COc1ccc(OC)c(S(=O)(=O)n2nnc3ccccc32)c1	-4.4	100.0*
CC(=O)Nc1ccc(N=Cc2cc(C)cc(I)c2O)cc1	-7.3	65.0*
Cc1ccc([N+](=O)[O-])c2c3c([nH]c12)C(=NCCO)CCC3	1.0	22.0
c1csc(CN2CCC(OCc3nc(C4CC4)no3)CC2)c1	-3.5	0.6
O=C(Nc1ccccc1F)c1cnc(-c2ccc(F)cc2)nc1-c1ccncc1	86.0*	30.4
O=C(c1cccn2c(=O)c3cc(Cl)ccc3nc12)N1CCN(c2ccc(Cl)cc2)CC1	1.7	-422.0
N=C1C(c2nc3ccccc3c(=O)[nH]2)=C(O)CN1c1ccccc1Cl	2.4	-3.0
CSc1ccc(C(Nc2ccccn2)c2ccc3ccc(C)nc3c2O)cc1 (configuration not stated)	-8.6	78.0*
COc1cccc2cc(-c3nc4ccccc4[nH]3)c(=Nc3ccc(C(N)=O)cc3)oc12	-0.3	-1.0
Cc1cccc(NC(NC(=O)c2ccc([N+](=O)[O-])cc2)C(Cl)(Cl)Cl)c1 (configuration not stated)	-0.8	76.0*
COc1ccccc1NC(=O)N1CCc2c(c(COCc3cccc(F)c3)nn2C)C1	-2.7	20.4
CC(CCc1ccccc1)NC(=O)CC(C(=O)N1CCc2ccccc21)n1ccnc1 (configuration not stated)	-7.4	20.0
CCn1c(=O)c(N2CCCC(C(=O)NCCCN3CCCCCC3)C2)nc2ccccc21 (configuration not stated)	-3.7	93.6*
CC(C)(C)n1nc2c(c1NC(=O)c1cccc([N+](=O)[O-])c1)CSC2	6.5	67.0*
CC1=NOC(=O)/C1=C/c1ccc(-c2ccccc2)o1	2.6	27.0

Bioassay records: PubChem, University of Kansas High Throughput Screening Laboratory
